Measured values as given in PubChem BioAssay AID720519 (National Center for Advancing Translational Sciences (NCATS), 2013).
Records with an inconclusive call do not appear. Where a call stands in place of a potency, no number is given. Active and inactive are the calls of the source. Calls come from the whole dose curve; as a rule, active = well fitted activation curve with a large enough effect; inconclusive = small, poorly fitted or top-dose-only effect; inactive = flat fitted curve, though single readings scatter.
Potency is the fitted concentration of half-maximal effect.

Test: qHTS for Inhibitors of Cell Surface uPA Generation: Confirmatory Assay for Cherry-picked Compounds
Conditions: cell surface uPA activity generation, qHTS confirmation; series mostly up to 115 µM
Outline: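 RAW 264.7 cells at 4000/well, incubated overnight, then treated with compounds. After 24 h at 37 C, viability was read by ATPlite luminescence. An increase in signal indicates blocked uPA-dependent LF entry.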
In the case of `S=C(Nc1ccccc1Oc1ccccc1)NC1CCCC1`, the Potency is reported as “inactive”. In the case of `COCCN1C(=O)C(=O)/C(=C(/O)c2ccc(S(=O)(=O)N3CCOCC3)cc2)C1c1cccc([N+](=O)[O-])c1` (centres undefined), the Potency is reported as “inactive”. In the case of `Cc1ccc2oc(=O)c3cnn(CC(=O)Nc4ccccc4N4CCN(C)CC4)c3c2c1`, the Potency is reported as 9.27 µM (active). With `Cc1ccc(-c2cc(C(=O)NCC3CCCO3)no2)cc1` (centres undefined) the Potency was “inactive”. For `O=C(c1ccccn1)C1CCCN(Cc2cn[nH]c2-c2cc3ccccc3o2)C1` (centres undefined), the Potency was “inactive”. For `COc1ccc2cc(CCNC(=O)c3ccc4c(c3)OCO4)c(=O)[nH]c2c1`, the Potency was “inactive”. For `CCCCN(CC(=O)Nc1cccc(S(=O)(=O)N2CCCC2)c1)Cc1nc2ccccc2c(=O)[nH]1`, the Potency was “inactive”. For `C=CC(=O)N1C/C(=C/c2ccccc2)C(=O)/C(=C\c2ccccc2)C1`, the Potency was 26.1 µM (active). In the case of `O=C(CSC1=NS(=O)(=O)c2ccccc2N1)Nc1nccs1`, the Potency is reported as “inactive”. In the case of `CCN(CC)c1ccc(C=NCCc2ccc(S(N)(=O)=O)cc2)cc1`, the Potency is reported as “inactive”. With `CCNc1nc(Nc2ccc(C)c(Cl)c2)c2cnn(C)c2n1` the Potency was “inactive”. With `COCc1c(C(=O)Nc2nc(C)cs2)oc2ccccc12` the Potency was “inactive”. For `CC1(C)CC(CCC(=O)NC(=S)Nc2ccccc2Cl)C(=O)O1` (centres undefined), the Potency was “inactive”. For `COc1cc(C(=O)Nc2nnc(C)s2)cc(OC)c1OC`, the Potency was “inactive”. With `CC1=CC(C)(C)N2C(=O)C3(NCCc4c3[nH]c3ccccc43)c3cc(C)cc1c32` (centres undefined) the Potency was 2.33 µM (active). In the case of `COc1cccc(NC(=O)N2C3CCCC2CC(NC(C)=O)C3)c1` (centres undefined), the Potency is reported as “inactive”. For `Cc1ccc(-n2ncc(C(=O)NC3CC3)c2C2CCN(C(=O)OC(C)(C)C)CC2)cc1`, the Potency was “inactive”. With `CC(C)(O)C#Cc1ccc(C(=O)N2CCCC(CCC(=O)NCc3ccccc3F)C2)cc1` (centres undefined) the Potency was “inactive”. In the case of `Cc1nc(SCc2nc3ccccc3[nH]2)c2oc3cc([N+](=O)[O-])ccc3c2n1`, the Potency is reported as “inactive”. For `COc1ccc(S(=O)(=O)N2CCOCC2)cc1NC(=O)CN1C(=O)NC2(CCCC2)C1=O`, the Potency was “inactive”. For `CC(C)(C)n1ncc2c(=O)n(Cc3ccc(Cl)cc3)cnc21`, the Potency was “inactive”. With `CC(=O)Nc1sc(C)c(C)c1C(=O)OCC(=O)NC(C)c1ccccc1` (centres undefined) the Potency was “inactive”. With `COC(=O)/C(C#N)=C/c1c(N2CCN(c3ccccc3)CC2)nc2c(C)cccn2c1=O` the Potency was “inactive”. For `CC1Cc2nc(SCC(=O)Nc3ccc4c(c3)OCO4)n(-c3ccc(F)cc3)c(=O)c2S1` (centres undefined), the Potency was “inactive”. For `O=C(CCCC(=O)N1CCN(c2ccccc2F)CC1)c1ccccc1`, the Potency was “inactive”. In the case of `O=C(CSc1ccc([N+](=O)[O-])cn1)Nc1nccs1`, the Potency is reported as “inactive”. In the case of `C/C(=N\NC(=O)c1ccccc1)c1c(C)[nH]n(-c2ccccc2)c1=O`, the Potency is reported as “inactive”. In the case of `O=C(CSc1nncs1)NC(=O)NCc1ccco1`, the Potency is reported as “inactive”. With `O=C(NCCCn1ccnc1)C(=O)NCC(c1cccnc1)N1CCN(c2ccc(F)cc2)CC1` (centres undefined) the Potency was “inactive”. For `O=C(Nn1cnnc1)c1ccc(Cl)c(Cl)c1`, the Potency was “inactive”. For `CCCCCN(C(=O)CCC(=O)OCCOc1cccc(Cl)c1)c1c(N)n(CCCC)c(=O)[nH]c1=O`, the Potency was “inactive”. For `COc1ccc(C(=O)CC(=O)C(=O)Nc2ccccc2)cc1`, the Potency was “inactive”. For `Cc1ccc(C)c(NC(=O)CCN2CCN(c3ccccc3F)CC2)c1`, the Potency was “inactive”. With `Cc1ccccc1-c1nnc(SCC(=O)NCC2CCCO2)o1` (centres undefined) the Potency was “inactive”. In the case of `CCC(NC(=S)NCc1ccc(F)cc1)c1ccccc1` (centres undefined), the Potency is reported as “inactive”. In the case of `CCOc1cc(C)c(S(=O)(=O)N2CCCCC2)cc1C`, the Potency is reported as “inactive”. With `COc1ccc(CCNC(=O)COC(=O)CNS(=O)(=O)c2ccc(SC)c([N+](=O)[O-])c2)cc1` the Potency was “inactive”. For `COc1ccc(NS(=O)(=O)c2cccc(C(=O)NCc3ccccc3CN3CCCC3)c2)cc1`, the Potency was 7.36 µM (active). With `O=[N+]([O-])c1ccc(SCc2ccncc2)nc1` the Potency was “inactive”.
